For seven compounds, Potency and outcome results are on record in PubChem BioAssay (Tox21).

Values joined by “and” are separate entries in the source; they are usually repeats but may differ in a detail not shown here. Equal values may be shown once. Results filed as inconclusive are left out. Some compounds were tested as several samples or in several runs, with calls that do not always agree. Active and inactive are the calls of the source. Unless noted, calls come from the whole dose curve; as a rule, active = well fitted curve in the direction sought with a large enough effect in the repeat runs; inconclusive = weak or mixed curves; inactive = no such curve, though single readings can be large; an effect the other way counts as inactive or inconclusive.

A short description of test [1]: qHTS RealTime-Glo MT Cell Viability Assay in HEK293 cells - 0 hour (AID 1224880). Note: top concentration of the series differs between compounds; nearly all actives have a fitted effect of over 45% in size. The method in brief:
(§1)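 600 HEK293 cells per well, dispensed already mixed with RealTime-Glo MT reagents. Compound dosing came 5 h later. The same wells were read for luminescence at 0, 8, 16, 24, 32 and 40 h of exposure at 37 C.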

Test [2] can be described thus: A CellTox Green Cytotoxicity Assay to monitor cytotoxicity in HEK293 cells - 32 hour (AID 1224881). Note: nearly all actives have a fitted effect of over 40% in size. Note: potency is the fitted concentration of half-maximal effect. The method in brief:
(§2)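 Dead-cell fluorescence measured kinetically: asymmetric cyanine dye, HEK293, 600 cells/well, 5 h settle, 23 nL cpd/DMSO, 37 C, reads 0–40 h every 8 h.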

A short description of test [3]: A CellTox Green Cytotoxicity Assay to monitor cytotoxicity in HepG2 cells - 0 hour (AID 1224882). Note: nearly all actives have a fitted effect of over 35% in size. Note: potency is the fitted concentration of half-maximal effect. An outline of the steps:
(§3)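 First, HepG2 cells (600/well) mixed with reagent were plated; second, after 5 h at 37 C they received compounds via pintool; third, fluorescence was measured at 0 h through 40 h at 8 h intervals.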

Test [4] in a line: A CellTox Green Cytotoxicity Assay to monitor cytotoxicity in HepG2 cells - 32 hour (AID 1224883). Note: nearly all actives have a fitted effect of over 50% in size. Note: potency is the fitted concentration of half-maximal effect. The method in brief:
as §3

A short description of test [5]: qHTS RealTime-Glo MT Cell Viability Assay in HepG2 cells - 16 hour (AID 1224885). Note: nearly all actives have a fitted effect of over 50% in size. Note: potency is the fitted concentration of half-maximal effect. The method in brief:
(§4)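 HepG2 cells were seeded at 600 cells/well together with NanoLuc luciferase and a cell-permeant prosubstrate, preincubated 5 h at 37 C/5% CO2, then pin-dosed with compounds in DMSO. Nonlytic luminescence from viable cells was read at each time point.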

Test [6] can be described thus: qHTS RealTime-Glo MT Cell Viability Assay in HEK293 cells - 24 hour (AID 1224886). Note: nearly all actives have a fitted effect of over 50% in size. Note: potency is the fitted concentration of half-maximal effect. The method in brief:
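HEK293 cells were seeded at 600 cells/well together with NanoLuc luciferase and cell-permeant prosubstrate, preincubated 5 h at 37 C/5% CO2, then given compound in DMSO by pintool. Luminescence from viable-cell prosubstrate reduction was read repeatedly over 40 h.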

A short description of test [7]: qHTS RealTime-Glo MT Cell Viability Assay in HEK293 cells - 8 hour (AID 1224887). Note: nearly all actives have a fitted effect of over 50% in size. Note: potency is the fitted concentration of half-maximal effect. An outline of the steps:
as §1

Test [8] is described as follows: A CellTox Green Cytotoxicity Assay to monitor cytotoxicity in HEK293 cells - 16 hour (AID 1224888). Note: nearly all actives have a fitted effect of over 35% in size. The method in brief:
as §2

Test [9] is described as follows: qHTS RealTime-Glo MT Cell Viability Assay in HepG2 cells - 0 hour (AID 1224889). Note: nearly all actives have a fitted effect of over 50% in size. An outline of the steps:
as §4

Test [10] in a line: A CellTox Green Cytotoxicity Assay to monitor cytotoxicity in HepG2 cells - 8 hour (AID 1224890). Note: nearly all actives have a fitted effect of over 45% in size. Note: potency is the fitted concentration of half-maximal effect. An outline of the steps:
as §3

Test [11] is described as follows: qHTS assay to identify small molecule antagonists of the estrogen receptor alpha (ER-alpha) signaling pathway using the BG1 cell line in the presence of 0.1 nM 17-beta-estradiol - cell viability counter screen (AID 1259241). Note: nearly all actives have a fitted effect of over 40% in size. The method in brief: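 Cytotoxicity counter-screen: live-cell protease activity measured by fluorescence (30 min reagent step) in the same wells. Cells were VM7Luc4E2 with endogenous ER-alpha and ERE-driven luciferase, treated 22 hr at 37C alongside 0.1 nM 17beta-estradiol final.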

A short description of test [12]: qHTS assay to identify small molecule antagonists of the androgen receptor (AR) signaling pathway using the MDA cell line in the presence of 0.5 nM R1881 - cell viability counter screen (AID 1259242). Note: nearly all actives have a fitted effect of over 45% in size. An outline of the steps: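 qHTS format. MDA-kb2 (MMTV-luc, AR/GR responsive) + cpd + 0.5 nM R1881 final, 16 hr 37C/0% CO2 → CellTiter-Fluor 30 min → fluorescence intensity.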

Test [13] in a line: qHTS assay to identify small molecule HDAC inhibitors (AID 1259364).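 Note: wild-type HCT-116 cells with endogenous class I/II HDAC activity; top concentration of the series differs between compounds; nearly all actives have a fitted effect of over 45% in size.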 An outline of the steps:
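Quantitative high-throughput format: overnight-seeded HCT-116 cells got compounds for 2 hr at 37C; HDAC-Glo I/II reagent added, 30 min RT, luminescence measured.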

Test [14] is described as follows: qHTS assay to identify small molecule HDAC inhibitors - cell viability counter screen (AID 1259365). The method in brief:
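CellTiter-Glo luminescence (30 min, room temperature) reported viability after a 2 h compound exposure at 37 C. Cells: wild-type HCT-116, 1,500 per well, seeded the night before.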

A short description of test [15]: qHTS assay to identify small molecule agonists of the sonic hedgehog signaling (Shh) pathway - cell viability counter screen (AID 1259366). Note: nearly all actives have a fitted effect of over 50% in size. Note: potency is the fitted concentration of half-maximal effect. The method in brief:
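Cytotoxicity counter screen: CellTiter-Fluor reagent added after 23 h compound exposure, then 1 h at 37C and fluorescence read. Cells were 3T3 Gli1-Luc, seeded 2,000 per well and dosed 4 h post-plating.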

The nature of test [16]: qHTS assay to identify small molecule antagonists of the sonic hedgehog signaling (Shh) pathway - cell viability counter screen (AID 1259367). Note: nearly all actives have a fitted effect of over 55% in size. The method in brief: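 Tox21 library chemicals were tested on a Gli1-Luc NIH/3T3 clone (2,000 cells/well) stimulated by conditioned medium; viability was quantified as fluorescence from CellTiter-Fluor reagent added at 23 hr.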
Test [17] deals with Estrogen receptor (Homo sapiens) (UniProt P03372). Kind of test: qHTS assay to identify small molecule antagonists of the estrogen receptor alpha (ER-alpha) signaling pathway using the BG1 cell line in the presence of 0.1 nM 17-beta-estradiol (AID 1259244). Note: nearly all actives have a fitted effect of over 50% in size. The method in brief:
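Reporter is a stably transfected luciferase under four estrogen responsive elements in VM7Luc4E2 cells expressing native full-length ER-alpha; inhibition of 0.1 nM (final) 17beta-estradiol-driven signal over 22 h is read by luminescence.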

Test [18] is described as follows: qHTS assay to identify small molecule phospholipidosis (PLD) inducers (AID 1259344; active = well fitted curve in the direction sought with a large enough effect; an effect the other way counts as inactive or inconclusive). The method in brief: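 Image-based: LipidTOX Red pit count/intensity per well and per cell; HepG2, 24 h compound at 37 C, PFA fixation, Hoechst counterstain.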

Estrogen receptor (Homo sapiens), sequence (P03372 whole entry, looked up): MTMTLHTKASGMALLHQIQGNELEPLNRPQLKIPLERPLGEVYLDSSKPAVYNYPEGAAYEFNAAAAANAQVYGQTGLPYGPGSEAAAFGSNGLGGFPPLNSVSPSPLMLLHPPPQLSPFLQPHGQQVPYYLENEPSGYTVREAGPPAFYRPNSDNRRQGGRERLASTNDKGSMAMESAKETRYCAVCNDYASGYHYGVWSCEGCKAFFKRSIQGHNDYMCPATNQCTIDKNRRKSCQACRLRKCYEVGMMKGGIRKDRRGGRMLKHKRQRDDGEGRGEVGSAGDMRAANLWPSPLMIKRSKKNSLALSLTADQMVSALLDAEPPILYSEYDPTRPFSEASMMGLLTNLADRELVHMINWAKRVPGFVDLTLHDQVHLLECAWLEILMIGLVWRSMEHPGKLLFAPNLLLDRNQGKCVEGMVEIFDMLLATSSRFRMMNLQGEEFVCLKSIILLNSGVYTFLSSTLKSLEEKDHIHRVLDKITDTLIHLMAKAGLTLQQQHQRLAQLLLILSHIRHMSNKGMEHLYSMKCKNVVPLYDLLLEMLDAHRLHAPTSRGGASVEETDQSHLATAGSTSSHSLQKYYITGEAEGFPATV

Take `C/C=C(C)/C=C/C=C(C)C`: the Potency result in test [1], in test [2], in test [3], in test [4], in test [5] and in test [6] was “inactive” in each case. For the same compound, the Potency entry in test [7], in test [8], in test [9], in test [10], in test [11] and in [12] was “inactive” in each case. The Potency entry in test [13], in [15] and in [16] was “inactive” each time. For the same compound, the outcome in test [14] was inactive.

As to `CC(C)(N=C=O)c1cccc(C(C)(C)N=C=O)c1`, the Potency result in test [1], in test [2], in test [3], in test [4], in test [5] and in [6] was “inactive” throughout. The Potency result in test [7], in test [8], in test [9], in [10], in test [11] and in test [12] was “inactive” throughout. In addition, the Potency entry in test [13], in [15] and in [16] was “inactive” throughout. The compound was called inactive in [14].

For the compound `NS(=O)(=O)c1cc2c(cc1Cl)NC=NS2(=O)=O`, the Potency entry in test [1], in test [2], in test [3], in [4], in [5] and in test [6] was “inactive” throughout. In addition, the Potency entry in test [7], in test [8], in test [9], in test [10], in [11] and in test [12] was “inactive” in each case. Also, the Potency result in test [17], in test [13], in test [15] and in test [16] was “inactive” throughout. Moreover, the compound was called inactive in [18] and in test [14].

Turning to `CCCCC(CC)COC(=O)CCCCCCCC(=O)OCC(CC)CCCC` (stereo unspecified), the Potency entry in test [1], in test [5], in test [7], in test [9], in [12] and in test [13] was “inactive” throughout. Further, the Potency result in test [15] and in test [16] was “inactive” in each case. Further, the Potency in [2] was 54.9 µM (active) and inactive; in test [3], 54.9 µM (active) and inactive; in [4], 49 µM (active); in test [6], 24.5 µM (active) and inactive; in [10] it was 54.9 µM (active) and inactive. The outcome in [14] was inactive.

Regarding `CCCCCCCCCCCCN`, the Potency result in test [1], in test [3], in [9], in [11], in test [12] and in test [13] was “inactive” throughout. Also, the Potency result in test [16] was “inactive”. For the same compound, the Potency entry is “inactive and 43.6 µM (active)” in test [2]; “inactive and 21.9 µM (active)” in test [4]; “inactive and 24.5 µM (active)” in [5]; “inactive and 38.9 µM (active)” in test [6]; “inactive and 38.9 µM (active)” in test [7]; “inactive and 24.5 µM (active)” in test [10]. Moreover, in test [15], the Potency is 27.3 µM (active) and inactive. Also, the call in test [14] was inactive.

For `CC[Si](OC(C)=O)(OC(C)=O)OC(C)=O`, the Potency result in test [1], in test [2], in [3], in [4], in test [6] and in [7] was “inactive” each time. Also, the Potency result in test [8], in test [9], in test [10], in [11], in [12] and in [17] was “inactive” in each case. The Potency entry in test [13], in test [15] and in test [16] was “inactive” throughout. For the same compound, in test [14], the outcome was inactive.

Consider `Cc1cc(Cc2ccc(N)c(C)c2)ccc1N`, for which the Potency entry in test [1], in test [2], in [3], in [4], in test [5] and in test [6] was “inactive” in each case. Besides, the Potency result in test [7], in test [8], in [9], in test [10], in test [11] and in test [12] was “inactive” throughout. Moreover, the Potency result in test [13], in test [15] and in test [16] was “inactive” each time. Also, the call in test [14] was inactive.
